Assay in all cases: DAPPL (digital affinity profiling via proximity ligation, sequencing); 10 mM Tris-HCl pH 7.5, 50 mM NaCl, 1 mM DTT, 4% glycerol, room temperature, 30 min; GST-TFs on glutathione beads, 16-mer random dsDNA library, 0.1% formaldehyde crosslink after washing; high values mean tight binding
What all share (details): protein: recombinant; tags: N-terminal GST; dsDNA, one strand shown

One assay addresses T1, ELK1 (Homo sapiens, UniProt P19419 1-428).
T1 sequence: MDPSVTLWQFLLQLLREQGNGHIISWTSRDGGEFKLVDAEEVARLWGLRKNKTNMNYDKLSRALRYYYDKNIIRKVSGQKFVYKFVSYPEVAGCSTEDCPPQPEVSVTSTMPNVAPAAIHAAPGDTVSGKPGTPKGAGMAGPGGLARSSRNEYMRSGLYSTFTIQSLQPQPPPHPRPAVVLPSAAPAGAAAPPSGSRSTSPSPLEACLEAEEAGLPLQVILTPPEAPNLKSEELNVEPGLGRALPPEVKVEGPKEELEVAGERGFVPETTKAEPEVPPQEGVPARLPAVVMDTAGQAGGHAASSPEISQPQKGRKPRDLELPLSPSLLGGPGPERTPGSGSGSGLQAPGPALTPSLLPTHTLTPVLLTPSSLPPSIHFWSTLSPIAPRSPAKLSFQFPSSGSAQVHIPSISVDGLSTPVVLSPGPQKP
In a few lines: (§1)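 GST fusions of human transcription factors were expressed in yeast and captured with glutathione beads. Once given DNA barcodes and pooled alongside a tag-only sample, they were incubated for 30 min at room temperature with 200 nmole of a random double-stranded 16-mer DNA library in Tris/NaCl/DTT/glycerol buffer, then washed, crosslinked (0.1% formaldehyde), proximity-ligated, PCR-amplified and sequenced on an Illumina NextSeq500. The binding signal of each hexamer is its read frequency for a factor divided by its frequency for the tag-only sample.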

In another assay the target is T2, GABPA (Homo sapiens, UniProt Q06546 1-454).
T2 sequence: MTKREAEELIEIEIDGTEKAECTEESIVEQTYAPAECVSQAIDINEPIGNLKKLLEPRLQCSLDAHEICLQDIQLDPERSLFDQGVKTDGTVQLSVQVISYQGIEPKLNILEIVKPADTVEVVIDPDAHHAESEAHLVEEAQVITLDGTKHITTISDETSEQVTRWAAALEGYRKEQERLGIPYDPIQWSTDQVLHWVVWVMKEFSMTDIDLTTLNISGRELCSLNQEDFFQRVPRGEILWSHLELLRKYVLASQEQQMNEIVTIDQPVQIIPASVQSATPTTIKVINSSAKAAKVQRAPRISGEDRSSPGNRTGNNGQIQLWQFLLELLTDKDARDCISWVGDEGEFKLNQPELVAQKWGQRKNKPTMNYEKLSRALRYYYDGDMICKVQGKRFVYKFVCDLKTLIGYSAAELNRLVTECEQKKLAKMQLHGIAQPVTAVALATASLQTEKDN
In a few lines: as §1

A further assay has as its target T3, ERG (Homo sapiens, UniProt P11308 1-479).
T3 sequence: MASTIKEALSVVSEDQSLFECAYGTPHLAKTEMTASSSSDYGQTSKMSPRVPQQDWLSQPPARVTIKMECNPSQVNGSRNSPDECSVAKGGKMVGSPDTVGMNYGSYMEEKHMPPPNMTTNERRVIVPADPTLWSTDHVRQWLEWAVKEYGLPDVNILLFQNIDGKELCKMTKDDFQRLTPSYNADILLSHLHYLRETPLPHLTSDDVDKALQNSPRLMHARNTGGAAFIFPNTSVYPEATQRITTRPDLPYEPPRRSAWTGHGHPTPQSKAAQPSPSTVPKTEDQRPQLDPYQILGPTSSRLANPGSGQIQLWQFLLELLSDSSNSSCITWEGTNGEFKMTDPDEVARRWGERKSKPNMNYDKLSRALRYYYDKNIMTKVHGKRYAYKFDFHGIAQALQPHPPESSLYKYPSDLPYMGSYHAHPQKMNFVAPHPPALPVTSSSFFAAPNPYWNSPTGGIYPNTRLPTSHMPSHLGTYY
In a few lines:
as §1

Another assay has as its target ELF1 (Homo sapiens, UniProt P32519 1-619). A digest of the protocol: as §1
A further assay has as its target T4, EHF (Homo sapiens, UniProt Q9NZC4 1-300).
T4 sequence: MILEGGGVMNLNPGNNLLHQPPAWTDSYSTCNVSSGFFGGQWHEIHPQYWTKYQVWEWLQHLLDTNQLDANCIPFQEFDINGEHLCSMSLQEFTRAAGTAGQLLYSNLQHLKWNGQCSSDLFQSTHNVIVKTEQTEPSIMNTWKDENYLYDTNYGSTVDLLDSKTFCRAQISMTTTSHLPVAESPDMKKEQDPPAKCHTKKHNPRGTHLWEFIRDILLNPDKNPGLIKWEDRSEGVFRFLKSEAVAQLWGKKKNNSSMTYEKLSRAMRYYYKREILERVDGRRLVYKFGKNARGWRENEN
A digest of the protocol: as §1

The target of a further assay is SPI1 (Homo sapiens, UniProt P17947 1-270). A digest of the protocol: as §1
The target in the next assay is SPIB (Homo sapiens, UniProt Q01892 1-262). A digest of the protocol: as §1
Chain of SPIB (Q01892 whole entry): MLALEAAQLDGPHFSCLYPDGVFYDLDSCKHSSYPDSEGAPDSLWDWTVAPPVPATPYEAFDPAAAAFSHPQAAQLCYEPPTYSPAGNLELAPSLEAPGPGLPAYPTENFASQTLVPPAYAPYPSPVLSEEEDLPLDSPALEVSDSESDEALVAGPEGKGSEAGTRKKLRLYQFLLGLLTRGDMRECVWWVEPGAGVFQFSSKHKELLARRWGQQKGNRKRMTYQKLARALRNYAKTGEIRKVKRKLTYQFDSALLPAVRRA
In the next assay the target is T5, FEV (Homo sapiens, UniProt Q99581 1-238).
T5 sequence: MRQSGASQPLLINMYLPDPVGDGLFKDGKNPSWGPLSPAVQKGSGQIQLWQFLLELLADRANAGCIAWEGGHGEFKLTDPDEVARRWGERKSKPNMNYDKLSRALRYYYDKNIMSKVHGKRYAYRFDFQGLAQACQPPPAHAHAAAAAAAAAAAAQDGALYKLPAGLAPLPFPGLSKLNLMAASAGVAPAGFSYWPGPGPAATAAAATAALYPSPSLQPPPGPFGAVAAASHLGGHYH
In a few lines:
as §1

The next assay concerns the target ETV5 (Homo sapiens, UniProt P41161 1-510). In a few lines:
as §1

The target in the next assay is ELF4 (Homo sapiens, UniProt Q99607 1-663). In a few lines: as §1
Chain of ELF4 (Q99607 whole entry): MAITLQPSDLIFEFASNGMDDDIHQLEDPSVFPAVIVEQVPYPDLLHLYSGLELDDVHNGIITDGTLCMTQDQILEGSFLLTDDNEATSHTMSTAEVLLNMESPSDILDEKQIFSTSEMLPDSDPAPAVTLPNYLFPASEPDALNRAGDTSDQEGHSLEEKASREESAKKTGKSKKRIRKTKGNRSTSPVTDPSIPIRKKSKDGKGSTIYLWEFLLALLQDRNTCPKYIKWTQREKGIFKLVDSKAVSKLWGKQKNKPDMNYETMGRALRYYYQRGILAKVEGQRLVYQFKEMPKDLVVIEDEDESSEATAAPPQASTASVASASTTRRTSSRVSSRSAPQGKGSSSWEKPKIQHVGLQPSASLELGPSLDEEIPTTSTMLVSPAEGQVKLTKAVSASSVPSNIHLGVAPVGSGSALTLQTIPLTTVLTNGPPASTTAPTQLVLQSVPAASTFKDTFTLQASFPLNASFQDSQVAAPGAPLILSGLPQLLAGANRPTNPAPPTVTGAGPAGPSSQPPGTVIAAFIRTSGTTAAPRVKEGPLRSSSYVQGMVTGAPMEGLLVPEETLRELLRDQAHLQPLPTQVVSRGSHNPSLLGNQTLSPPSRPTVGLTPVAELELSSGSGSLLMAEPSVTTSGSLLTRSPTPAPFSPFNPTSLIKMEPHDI
For another assay, the target named is T6, ELK4 (Homo sapiens, UniProt P28324-2 1-405).
T6 sequence: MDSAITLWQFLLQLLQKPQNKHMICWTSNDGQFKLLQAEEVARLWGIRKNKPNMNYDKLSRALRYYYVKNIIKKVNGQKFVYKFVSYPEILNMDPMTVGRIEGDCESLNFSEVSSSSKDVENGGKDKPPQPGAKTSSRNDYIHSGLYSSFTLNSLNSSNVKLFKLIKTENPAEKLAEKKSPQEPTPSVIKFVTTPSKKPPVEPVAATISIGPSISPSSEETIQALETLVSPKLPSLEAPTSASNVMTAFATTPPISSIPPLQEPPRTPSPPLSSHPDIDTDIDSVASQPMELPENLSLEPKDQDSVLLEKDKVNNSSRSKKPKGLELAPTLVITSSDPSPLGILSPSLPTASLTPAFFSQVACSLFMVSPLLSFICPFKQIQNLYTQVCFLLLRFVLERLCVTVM
In a few lines:
as §1

The next assay concerns the target T7, ETV2 (Homo sapiens, UniProt O00321 1-342).
T7 sequence: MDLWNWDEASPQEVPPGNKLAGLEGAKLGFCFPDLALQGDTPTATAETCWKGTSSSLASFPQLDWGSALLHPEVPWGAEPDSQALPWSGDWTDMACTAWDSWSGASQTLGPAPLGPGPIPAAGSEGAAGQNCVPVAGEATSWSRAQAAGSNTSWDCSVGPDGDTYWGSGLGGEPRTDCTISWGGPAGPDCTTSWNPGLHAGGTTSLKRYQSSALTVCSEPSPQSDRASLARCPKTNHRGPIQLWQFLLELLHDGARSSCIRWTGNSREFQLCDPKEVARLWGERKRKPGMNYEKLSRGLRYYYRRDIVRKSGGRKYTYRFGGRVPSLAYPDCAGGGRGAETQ
A digest of the protocol: as §1

A further assay deals with T8, ELF3 (Homo sapiens, UniProt P78545 1-371).
T8 sequence: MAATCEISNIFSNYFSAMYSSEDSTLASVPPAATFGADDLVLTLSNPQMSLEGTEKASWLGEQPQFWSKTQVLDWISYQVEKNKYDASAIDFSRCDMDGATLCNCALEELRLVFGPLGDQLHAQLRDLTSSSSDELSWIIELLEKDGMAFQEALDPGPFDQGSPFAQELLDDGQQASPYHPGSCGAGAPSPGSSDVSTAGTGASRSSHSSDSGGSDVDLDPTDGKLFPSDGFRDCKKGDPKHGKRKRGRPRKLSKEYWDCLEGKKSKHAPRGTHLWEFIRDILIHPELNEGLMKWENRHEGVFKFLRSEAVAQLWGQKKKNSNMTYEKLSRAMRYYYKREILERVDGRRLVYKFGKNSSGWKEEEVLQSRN
In a few lines:
as §1

Another assay concerns the target ETV1 (Homo sapiens, UniProt P50549 1-477). In a few lines:
as §1

The target of the next assay is T9, ERF (Homo sapiens, UniProt P50548 1-548).
T9 sequence: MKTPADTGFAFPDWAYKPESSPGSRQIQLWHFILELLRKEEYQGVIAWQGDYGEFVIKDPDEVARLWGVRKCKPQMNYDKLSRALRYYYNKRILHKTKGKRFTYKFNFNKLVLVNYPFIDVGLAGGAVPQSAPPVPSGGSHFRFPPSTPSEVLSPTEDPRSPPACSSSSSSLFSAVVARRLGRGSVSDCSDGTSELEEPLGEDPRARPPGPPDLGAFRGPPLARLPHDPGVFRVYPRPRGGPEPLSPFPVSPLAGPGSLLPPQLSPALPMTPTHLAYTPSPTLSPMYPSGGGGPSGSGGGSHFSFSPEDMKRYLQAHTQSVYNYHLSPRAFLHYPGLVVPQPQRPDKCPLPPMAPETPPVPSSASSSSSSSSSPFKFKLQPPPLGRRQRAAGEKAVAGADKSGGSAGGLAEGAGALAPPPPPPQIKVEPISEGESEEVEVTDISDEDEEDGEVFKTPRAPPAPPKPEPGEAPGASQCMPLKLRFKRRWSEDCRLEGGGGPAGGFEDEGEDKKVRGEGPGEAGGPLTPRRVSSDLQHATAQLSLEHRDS
A digest of the protocol: as §1

A further assay has as its target T10, ETV3L (Homo sapiens, UniProt Q6ZN32 1-361).
T10 sequence: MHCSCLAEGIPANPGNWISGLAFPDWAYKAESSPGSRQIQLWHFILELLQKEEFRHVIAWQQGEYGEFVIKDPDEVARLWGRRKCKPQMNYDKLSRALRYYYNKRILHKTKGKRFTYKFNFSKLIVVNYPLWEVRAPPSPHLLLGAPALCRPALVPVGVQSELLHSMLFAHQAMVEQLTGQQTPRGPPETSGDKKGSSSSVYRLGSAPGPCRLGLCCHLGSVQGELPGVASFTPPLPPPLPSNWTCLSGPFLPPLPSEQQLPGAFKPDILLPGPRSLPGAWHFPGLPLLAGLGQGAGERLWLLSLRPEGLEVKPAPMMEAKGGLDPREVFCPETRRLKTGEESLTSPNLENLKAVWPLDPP
In a few lines: as §1

The next assay deals with T11, ETS2 (Homo sapiens, UniProt P15036 1-469).
T11 sequence: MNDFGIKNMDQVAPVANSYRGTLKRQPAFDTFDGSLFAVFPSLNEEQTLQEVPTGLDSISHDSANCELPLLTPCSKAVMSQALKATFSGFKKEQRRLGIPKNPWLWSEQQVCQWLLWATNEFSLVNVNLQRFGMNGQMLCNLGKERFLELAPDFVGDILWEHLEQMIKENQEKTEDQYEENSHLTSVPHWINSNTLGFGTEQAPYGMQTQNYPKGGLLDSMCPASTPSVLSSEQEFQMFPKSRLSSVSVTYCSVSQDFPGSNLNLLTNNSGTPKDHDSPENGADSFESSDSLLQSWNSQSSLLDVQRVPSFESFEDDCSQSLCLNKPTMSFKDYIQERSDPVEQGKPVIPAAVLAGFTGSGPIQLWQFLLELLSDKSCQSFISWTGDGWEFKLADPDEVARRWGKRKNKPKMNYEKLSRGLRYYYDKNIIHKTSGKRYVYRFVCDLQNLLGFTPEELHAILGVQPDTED
In a few lines:
as §1

Another assay deals with T12, ETV7 (Homo sapiens, UniProt Q9Y603 1-341).
T12 sequence: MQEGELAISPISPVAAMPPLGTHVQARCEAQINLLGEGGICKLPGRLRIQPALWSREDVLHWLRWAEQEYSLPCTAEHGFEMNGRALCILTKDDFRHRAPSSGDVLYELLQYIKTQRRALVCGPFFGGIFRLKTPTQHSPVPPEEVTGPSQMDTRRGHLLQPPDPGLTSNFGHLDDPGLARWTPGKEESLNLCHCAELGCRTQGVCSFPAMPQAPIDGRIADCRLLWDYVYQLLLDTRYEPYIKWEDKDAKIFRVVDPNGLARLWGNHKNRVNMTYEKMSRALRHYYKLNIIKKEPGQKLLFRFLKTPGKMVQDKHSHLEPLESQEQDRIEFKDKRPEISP
In a few lines:
as §1

A further assay concerns the target T13, ETV3 (Homo sapiens, UniProt P41162-2 1-143).
T13 sequence: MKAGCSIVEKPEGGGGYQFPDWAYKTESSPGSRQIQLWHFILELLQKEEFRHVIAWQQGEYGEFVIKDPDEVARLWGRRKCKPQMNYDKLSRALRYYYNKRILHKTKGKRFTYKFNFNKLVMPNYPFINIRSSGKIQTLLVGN
A digest of the protocol:
as §1

The target of a further assay is ETV6 (Homo sapiens, UniProt P41212 1-452). A digest of the protocol: as §1
Chain of ETV6 (P41212 whole entry): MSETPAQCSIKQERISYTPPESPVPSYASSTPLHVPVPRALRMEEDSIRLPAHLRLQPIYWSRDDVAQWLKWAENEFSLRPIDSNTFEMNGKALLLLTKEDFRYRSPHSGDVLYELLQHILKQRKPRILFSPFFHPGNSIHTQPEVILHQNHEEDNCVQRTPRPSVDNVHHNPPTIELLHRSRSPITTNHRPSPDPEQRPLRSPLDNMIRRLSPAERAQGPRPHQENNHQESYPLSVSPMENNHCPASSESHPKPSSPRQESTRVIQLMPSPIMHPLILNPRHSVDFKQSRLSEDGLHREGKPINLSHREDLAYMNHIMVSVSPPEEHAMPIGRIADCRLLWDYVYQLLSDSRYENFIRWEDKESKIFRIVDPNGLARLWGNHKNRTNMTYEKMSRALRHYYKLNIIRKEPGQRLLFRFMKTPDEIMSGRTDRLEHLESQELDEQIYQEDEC

Chain of ETV1 (P50549 whole entry): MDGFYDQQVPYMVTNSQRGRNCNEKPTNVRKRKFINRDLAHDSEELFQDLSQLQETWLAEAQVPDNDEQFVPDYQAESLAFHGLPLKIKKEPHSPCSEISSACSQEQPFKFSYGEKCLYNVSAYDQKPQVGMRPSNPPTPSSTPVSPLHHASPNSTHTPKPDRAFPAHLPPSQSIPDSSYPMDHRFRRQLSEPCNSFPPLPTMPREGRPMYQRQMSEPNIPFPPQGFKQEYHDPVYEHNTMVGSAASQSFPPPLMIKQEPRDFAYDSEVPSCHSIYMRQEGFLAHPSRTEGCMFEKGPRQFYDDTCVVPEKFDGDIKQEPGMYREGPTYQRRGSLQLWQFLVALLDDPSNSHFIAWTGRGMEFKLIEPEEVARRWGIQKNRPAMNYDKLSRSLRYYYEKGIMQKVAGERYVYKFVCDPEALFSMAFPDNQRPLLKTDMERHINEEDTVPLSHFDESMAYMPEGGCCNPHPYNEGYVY
Chain of ELF1 (P32519 whole entry): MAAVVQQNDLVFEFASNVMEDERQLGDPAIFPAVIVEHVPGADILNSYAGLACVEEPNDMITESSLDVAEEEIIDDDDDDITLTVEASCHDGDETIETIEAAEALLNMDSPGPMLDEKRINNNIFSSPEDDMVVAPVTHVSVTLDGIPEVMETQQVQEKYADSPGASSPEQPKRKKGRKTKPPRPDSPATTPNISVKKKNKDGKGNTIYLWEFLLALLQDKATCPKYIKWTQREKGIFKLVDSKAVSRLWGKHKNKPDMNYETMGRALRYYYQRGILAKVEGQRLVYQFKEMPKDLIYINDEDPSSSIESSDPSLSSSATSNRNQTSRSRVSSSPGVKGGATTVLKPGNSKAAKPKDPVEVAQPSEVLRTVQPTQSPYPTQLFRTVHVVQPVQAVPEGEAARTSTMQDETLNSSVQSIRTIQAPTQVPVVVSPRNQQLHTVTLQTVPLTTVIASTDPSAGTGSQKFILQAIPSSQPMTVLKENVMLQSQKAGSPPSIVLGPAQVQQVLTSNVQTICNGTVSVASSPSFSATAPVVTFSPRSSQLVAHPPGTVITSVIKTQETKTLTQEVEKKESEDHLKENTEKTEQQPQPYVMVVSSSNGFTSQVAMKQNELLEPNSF
Chain of ETV5 (P41161 whole entry): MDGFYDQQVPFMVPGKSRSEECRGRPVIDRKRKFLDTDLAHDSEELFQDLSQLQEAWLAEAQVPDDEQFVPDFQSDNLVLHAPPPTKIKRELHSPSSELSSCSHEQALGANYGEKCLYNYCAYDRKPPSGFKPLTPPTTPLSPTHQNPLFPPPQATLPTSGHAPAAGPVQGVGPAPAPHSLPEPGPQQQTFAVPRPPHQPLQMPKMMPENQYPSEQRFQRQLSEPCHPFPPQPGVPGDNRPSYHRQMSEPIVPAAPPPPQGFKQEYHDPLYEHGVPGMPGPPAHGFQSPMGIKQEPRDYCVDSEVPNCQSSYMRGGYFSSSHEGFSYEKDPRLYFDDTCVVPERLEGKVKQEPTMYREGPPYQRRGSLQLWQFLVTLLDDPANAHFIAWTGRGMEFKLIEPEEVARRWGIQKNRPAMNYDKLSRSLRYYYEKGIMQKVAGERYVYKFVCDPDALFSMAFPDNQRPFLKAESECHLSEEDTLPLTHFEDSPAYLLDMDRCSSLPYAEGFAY

As to TGGCCG, the binding signal in the assay with ELK1 was 1.19 fold enrichment (6-mer frequency, TF over GST control); in the assay with GABPA it was 1.15 fold enrichment (6-mer frequency, TF over GST control); with ERG it was 1.19 fold enrichment (6-mer frequency, TF over GST control); with ELF1, 1.08 fold enrichment (6-mer frequency, TF over GST control); with EHF it was 1.02 fold enrichment (6-mer frequency, TF over GST control); in the assay with SPI1 it was 1.14 fold enrichment (6-mer frequency, TF over GST control). For the same sequence, the binding signal with SPIB was 1.17 fold enrichment (6-mer frequency, TF over GST control); in the assay with FEV it was 1.22 fold enrichment (6-mer frequency, TF over GST control); with ETV5 it was 1.17 fold enrichment (6-mer frequency, TF over GST control); with ELF4, 1.08 fold enrichment (6-mer frequency, TF over GST control); with ELK4, 1.06 fold enrichment (6-mer frequency, TF over GST control); with ETV2, 1.04 fold enrichment (6-mer frequency, TF over GST control). For the same sequence, the binding signal with ELF3 is 1.14 fold enrichment (6-mer frequency, TF over GST control); in the assay with ETV1, 1.04 fold enrichment (6-mer frequency, TF over GST control); in the assay with ERF it was 1.05 fold enrichment (6-mer frequency, TF over GST control); with ETV3L, 1.07 fold enrichment (6-mer frequency, TF over GST control); with ETS2, 1.06 fold enrichment (6-mer frequency, TF over GST control); with ETV7, 1.06 fold enrichment (6-mer frequency, TF over GST control). Moreover, the binding signal with ETV3 was 1.11 fold enrichment (6-mer frequency, TF over GST control); in the assay with ETV6 it was 1.11 fold enrichment (6-mer frequency, TF over GST control).

Source of the values: article PMC7862700, “An all-to-all approach to the identification of sequence-specific readers for epigenetic DNA modifications on cytosine”.
